Measurements as given in PubChem BioAssay AID651815 (National Center for Advancing Translational Sciences (NCATS), 2012).
In all, about 2,100 compounds went through this assay and about 1,100 (52%) were called active. Another 29% or so got no clear call; they are omitted. Calls come from the whole dose curve; as a rule, active = well fitted inhibition curve with a large enough effect; inconclusive = small, poorly fitted or top-dose-only effect; inactive = no such curve, though single readings can be large or run the other way. The set was probably picked from earlier hits. The list shows a part of the results.

target: DNA dC->dU-editing enzyme APOBEC-3F (Homo sapiens) (UniProt Q8IUX4); test: qHTS for inhibitors of Vif-A3F interactions: Cherry picks counterscreen; settings: HeLa A3F-eYFP/Vif cells, eYFP fluorescence, 24 h; series mostly up to 46.1 µM; note: nearly all actives have a fitted effect of over 65% in size
Summary of the method: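 HeLa cells stably expressing A3F-eYFP and Vif, cultured overnight, then treated 24 h at 37 degrees C with compounds at several concentrations; yellow fluorescence (488 nm Ex/500-530 nm Em) imaged on Acumen; MG132 positive control.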
Potency is the fitted concentration of half-maximal effect.

Chain of DNA dC->dU-editing enzyme APOBEC-3F (Homo sapiens) (Q8IUX4 whole entry, looked up): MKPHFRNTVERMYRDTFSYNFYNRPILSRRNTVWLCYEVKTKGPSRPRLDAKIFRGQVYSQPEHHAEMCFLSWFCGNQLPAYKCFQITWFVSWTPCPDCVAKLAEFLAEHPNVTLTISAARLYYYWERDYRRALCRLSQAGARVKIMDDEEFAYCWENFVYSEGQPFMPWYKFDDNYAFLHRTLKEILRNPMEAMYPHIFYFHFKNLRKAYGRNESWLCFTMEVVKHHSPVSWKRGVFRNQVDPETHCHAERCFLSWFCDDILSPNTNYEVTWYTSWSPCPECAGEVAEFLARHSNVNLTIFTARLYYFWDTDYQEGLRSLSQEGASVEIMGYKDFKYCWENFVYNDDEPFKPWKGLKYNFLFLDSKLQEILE

Compound | Potency
CC1(C)Cc2nc3sc4c(=O)n(CC(=O)NCc5ccccc5)cnc4c3cc2CO1 | 2.23 µM (active)
CCOC(=S)SCC(=O)N1CCc2cc(OC)ccc2C1C1C(=O)CCCC1=O (configuration not stated) | 15.8 µM (active)
O=c1[nH]c2cc(Br)cnc2nc1/C=C(\O)c1ccc(F)cc1 | 18.4 µM (active)
COc1ccc(-c2csc(NC(=S)NC(=O)/C=C/c3ccco3)n2)cc1Br | 6.27 µM (active)
Cc1cccc(C)c1Nc1nc2ccccc2nc1NS(=O)(=O)c1ccccc1 | 23.1 µM (active)
COC(=O)c1sc2cc([N+](=O)[O-])cc(SCC(C)C)c2c1N | 11.6 µM (active)
COc1ccccc1N1N=C(c2ccc([N+](=O)[O-])cc2)CC1c1ccccc1 (configuration not stated) | 1.12 µM (active)
CCSc1ncc(Cl)c(C(=O)N2CCN(c3ccccc3OC)CC2)n1 | 2.06 µM (active)
Cc1c(C(=O)OC2CCCCC2)[nH]c2c1C(=O)CC(c1ccccc1Cl)C2 (configuration not stated) | 2.06 µM (active)
CCOC(=O)COn1c(=O)c(-c2ccc(Br)cc2)[n+]([O-])c2ccccc21 | inactive
CC(=O)Nc1cccc(-c2ccnc3c2CC(C)(C(=O)NCc2ccccc2)O3)c1 (configuration not stated) | 2.8 µM (active)
Cc1sc(-c2cc3c([nH]c2=O)CC(c2ccccc2)CC3=O)nc1-c1ccc(Cl)cc1 (configuration not stated) | 8.2 µM (active)
O=C(Nc1nc2ccc(F)cc2s1)c1ccc([N+](=O)[O-])o1 | 15.8 µM (active)
CCN1/C(=C/c2cc[n+](C)cc2)C=Cc2cc(C)ccc21 | 18.4 µM (active)
Cc1cc2nc(SCCOC(=O)Nc3cccc(Cl)c3)nc(C)c2cc1C | inactive
CCCCCCCNc1ccc(/C=C/c2ccnc3ccccc23)cc1 | 23.1 µM (active)
O=C1CSC(=S)N1Cc1cccnc1 | 13 µM (active)
C/C(=N\NC(=S)NCc1ccccc1)c1cccs1 | inactive
CCn1c(SCC(=O)Nc2cccc(O)c2)nc2c1c(=O)n(C)c(=O)n2C | inactive
Cc1cc2nc3s/c(=C/c4ccc(-c5ccccc5C(=O)O)o4)c(=O)n3c2cc1C | 11.6 µM (active)
COc1ccc(OC)c(NC(=O)Cn2c(=O)n(-c3ccc(Cl)cc3)c(=O)c3c(C)c(C)sc32)c1 | 5.8 µM (active)
Cc1ccc(CNC(=O)c2ccc3c(c2)NC(=O)C(CS(=O)(=O)Cc2cccc(C)c2)N3)cc1 (configuration not stated) | 18.4 µM (active)
N#CC1=C(N)Oc2cc(N)ccc2C1C1CC=CCC1 (configuration not stated) | 5.59 µM (active)
Cc1cc(/C=C2\SC(=S)N(Cc3ccco3)C2=O)c(C)n1-c1cccnc1 | 20.6 µM (active)
CC(=O)c1cc(NC(=O)c2ccc(C)cc2)c(=O)oc1/C=C/N(C)C | 11.6 µM (active)

Compound | Potency
CCOC(=O)Nc1ccc2nc(-c3cscn3)[nH]c2c1 | 5.59 µM (active)
Cn1c(=O)c2c(nc(NC3CCCC3)n2C)n(C)c1=O | inactive
COc1ccc(NC(=O)C2(C)Cc3c(-c4cccc(C(N)=O)c4)ccnc3O2)cn1 (configuration not stated) | 12.5 µM (active)
CC(=O)c1sc(N/N=C\c2c(O)ccc3ccccc23)nc1C | 14 µM (active)
O=C1C=C(Nc2ccc(Cl)cc2Cl)CC(c2ccco2)C1 (configuration not stated) | 4.98 µM (active)
Cc1ccc(S(=O)c2ccc([N+](=O)[O-])c3nonc23)cc1 (configuration not stated) | inactive
CCOC(=O)CN1C(=O)S/C(=C/c2ccc(N3CCCCC3)o2)C1=O | 4.61 µM (active)
COc1ccc(-n2c(O)c(/C=N/NS(=O)(=O)c3ccc(C)cc3)c3ccccc3c2=O)cc1OC | 18.4 µM (active)
Cc1ccc2c(c1)sc(-c1ccc(N(C)C)cc1)[n+]2C | 14.6 µM (active)
COc1ccc(/C=c2\s/c(=C/C(=O)c3ccc(C)cc3)[nH]c2=O)c(OC)c1 | 18.4 µM (active)
O=C(N/N=C/c1ccco1)c1cc(-c2ccncc2)nc2ccccc12 | 6.27 µM (active)
O=C(Nc1nc(NC(=O)c2ccco2)n(-c2ccccc2)n1)c1ccccc1 | inactive
CCN(CC)c1ccc(/C=N/NC(=O)c2ccco2)cc1 | 6.27 µM (active)
O=C(Cn1cnc2c(cnn2-c2ccc(F)cc2)c1=O)NCc1ccco1 | 9.94 µM (active)
CCCCn1c(N)c(N(CC(C)C)C(=O)Cc2ccc(S(=O)(=O)N3CCOCC3)s2)c(=O)[nH]c1=O | 16.4 µM (active)
CCCN1C(=O)/C(=C\C=C2\N(CC)c3ccccc3C2(C)C)SC1=S | 2.59 µM (active)
C=CCn1c(O)c(N=NC(=O)CNC(=O)c2ccco2)c2ccccc21 | 11.2 µM (active)
Cc1cc(N(C)C)c(C)cc1/C=C/c1ccnc2ccccc12 | 8.2 µM (active)
CCCCCCc1cc2cc(-c3nnc(-c4ccccc4)o3)c(=O)oc2cc1O | 3.53 µM (active)
Cc1nc2c3cc(F)ccc3n(Cc3ccccc3)c2s1 | 6.27 µM (active)
CC(O)CN(CC(C)O)c1ccc2c(c1)Cc1cc([N+](=O)[O-])ccc1-2 (configuration not stated) | 2.31 µM (active)
COc1cc(OC)c(OC)cc1/C=C1\Oc2cc(OCC(=O)N3Cc4ccccc4C[C@H]3C(=O)O)ccc2C1=O | 1.84 µM (active)
O=C(Nc1nc(-c2ccccn2)cs1)C1CCCC1 | inactive
CCc1ccc2nc(N(CCCN(C)C)C(=O)c3ccc(S(=O)(=O)N(C)C4CCCCC4)cc3)sc2c1 | inactive
Cc1ccc(/C=N/NC(=O)C2COc3ccccc3O2)s1 (configuration not stated) | 4.98 µM (active)

Compound | Potency
Cc1cccc(N2CCN(C(=O)c3cccc(N4CCCC4=O)c3)C(C)C2)c1 (configuration not stated) | 6.27 µM (active)
CCOc1ccc(S(=O)(=O)NCc2ccccn2)cc1NC(=O)c1ccccc1 | 3.14 µM (active)
Cc1onc(-c2c(F)cccc2Cl)c1C(=O)O/N=C(\N)c1ccc([N+](=O)[O-])o1 | inactive
N=C1S/C(=C\c2ccc(-c3cccc(Cl)c3)o2)C(=O)N1c1nccs1 | 18.4 µM (active)
Cc1ccc(S(=O)(=O)Nc2nc3ccccc3nc2Nc2cccc(S(=O)(=O)N3CCCC3)c2)cc1 | 3.26 µM (active)
COc1ccc(OC)c(NS(=O)(=O)c2ccc(Cl)s2)c1 | 11.2 µM (active)
Cc1ccc(C(=O)CSc2nc(-c3ccccc3)ccc2C#N)cc1 | 16.4 µM (active)
c1cc(SC2CCCCC2)cc(-c2nc3cnccn3c2NC2CCCCC2)c1 | inactive
CC(CC(=O)Nc1ccc2c(c1)c(=O)n(C)n2-c1ccccc1)c1ccccc1 (configuration not stated) | 2.23 µM (active)
O=S(=O)(Nc1nc2ccccc2nc1N1CCN(c2ccccc2)CC1)c1ccc(F)cc1 | 18.4 µM (active)
COc1ccc(-c2cnc3c(c2)CCC3(C#N)C#N)cc1 | 14 µM (active)
COc1cccc(C(=O)c2sc3nc(-c4ccccc4)cc(C(F)(F)F)c3c2N)c1 | 2.06 µM (active)
Cc1ccc2[nH]c(C(=O)NN=C3CCCCC3)c(-c3ccccc3)c2c1 | inactive
Cc1cc2oc3ccc(NCCCn4ccnc4)cc3c(=O)c2cc1C | inactive
COc1cc(C(=O)Nc2ccc3c(c2)ncn3C)cc(OC)c1OC | 5.59 µM (active)
CC(C)CC[n+]1ccccc1/C=C/c1ccc(N(C)C)cc1 | 18.4 µM (active)
S=C(NCc1ccco1)Nc1ccc(Cl)cn1 | inactive
C[n+]1cc(C(=O)N2CCCCC2)ccc1/C=C/c1c[nH]c2ccccc12 | 11.2 µM (active)
CC(=O)c1cccc(NC(=O)C2CCCN(S(=O)(=O)c3cccc4nonc34)C2)c1 (configuration not stated) | inactive
COc1ccc2oc(=Nc3ccccc3)c(-c3nc4ccccc4[nH]3)cc2c1 | 20.6 µM (active)
CCCCNc1c(-c2ccc(SC3CCCCC3)cc2)nc2cnccn12 | 4.44 µM (active)
COc1cc(OC)cc(C(=O)Nc2ccc(N3CCN(C(=O)c4cccs4)CC3)cc2)c1 | 7.9 µM (active)
COc1ccccc1NC1=NC(c2ccc(Cl)cc2)N=C(N)N1 (configuration not stated) | 12.5 µM (active)
CCC(=O)Nc1nonc1-c1nc2ccccc2n1Cc1ccccc1 | 17.7 µM (active)
CCn1c(CNC(=O)C23CC4CC(CC(C4)C2)C3)nnc1SCC(=O)Nc1ccc(OC)cc1 | inactive

Compound | Potency
COc1ccc(-c2cnc3c(NC=O)cc(-c4ccoc4)cn23)cc1OC | 11.2 µM (active)
Cc1cc(C)c2nc(SCC(=O)N3CC(=O)Nc4ccccc43)c(C#N)cc2c1 | 3.14 µM (active)
CN(C)c1ccc(C=C2SC(=S)N(Cc3ccco3)C2=O)cc1 | 3.96 µM (active)
CCOc1cc(/C=C2\CCC/C(=C\c3cc(Cl)c(O)c(OCC)c3)C2=O)cc(Cl)c1O | 12.5 µM (active)
COc1ccc(OC)c(Nc2nc(-c3ccncc3)nc3ccccc23)c1 | inactive
O=C(Cc1nc2ccccc2[nH]c1=O)c1ccc(Cl)cc1 | 8.2 µM (active)
Cc1nc(CSc2nsc(/C=C/N(C)C)c2C#N)cs1 | inactive
N#Cc1c(C(F)(F)F)cc(-c2cccs2)nc1SCC(=O)Nc1cccc(Cl)c1 | inactive
O=C1OCC2=C1C(c1ccc3c(c1)OCO3)c1cc3c(cc1O2)OCO3 (configuration not stated) | 1.25 µM (active)
CCCn1nnc(NC(=S)NC(=O)c2ccccc2OC)n1 | inactive
O=C(C[n+]1cccc2cc(Cl)ccc21)c1ccc2ccccc2c1 | 20.6 µM (active)
CCOC(=O)/C(=C/C1=CC(=C/N(C)C)/C(=O)O1)C(C)=O | inactive
O=C1S/C(=C\c2ccc(N3CCOCC3)o2)C(=O)N1c1ccccc1 | 3.53 µM (active)
N#Cc1c(Nc2ccccc2)[n+]([O-])c2ccc(Cl)cc2[n+]1[O-] | inactive
CCOc1ccc(NC(=O)N2CC=C(c3c[nH]c4ccccc34)CC2)cc1 | 2.59 µM (active)
CCN(CC)c1nc2cc(OC)ccc2cc1C#N | inactive
CCOC(=O)c1cnc(-n2nc(C)cc2C)nc1NNc1cc(C)nc(-c2ccccc2)n1 | inactive
CCC(C)Sc1cccc(-c2nc3cc(C)ccn3c2NC2CCCCC2)c1 (configuration not stated) | inactive
COc1cc(NC(=O)c2ccco2)c(C(=O)OCC(=O)c2c[nH]c3ccccc23)cc1OC | inactive
COc1cc(/C=C2\SC(=Nc3cccnc3)NC2=O)cc(OC)c1OC | inactive
COC(=O)C1C2CC3c4[nH]c5cc(OC)ccc5c4CCN3CC2CC(OC(=O)CC(C)=O)C1OC (configuration not stated) | 18.4 µM (active)
Cc1ccc(-c2cc(C(=O)N/N=C/c3c[nH]c4ccccc34)[nH]n2)cc1 | 3.53 µM (active)
